Test results as given in PubChem BioAssay.
Activity calls are given as the source filed them. The rule behind the calls is not given here.

Experiment: inhibition of 3D7 malaria parasite growth – strain 3D7 (AID 2306);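 note: 0% = DMSO wells and 100% = chloroquine plus artemisinin control wells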
Settings: P. falciparum 3D7 erythrocytic growth, LDH absorbance, 72 h; at 2 µM; hits give high values

Growth inhibition, active:
Cn1c2c(c3ccccc31)CN(CCC1(c3ccc(Cl)c(Cl)c3)CN(C(=O)Cc3ccccc3)CCO1)CC2 (stereo unspecified) 95%
O=C(NCc1ccc(F)cc1)Nc1ccc(-c2cccc(-c3nc4ccc(F)cc4[nH]3)c2)cc1 100%
COc1ccc(/C=C/C(=O)N2CCc3cc4nccc(N5CCN6CCC[C@H]6C5)c4cc32)cc1 100%
CS(=O)(=O)Nc1cccc(-c2cnc3[nH]cc(-c4cc(N)cc(C(=O)O)c4)c3c2)c1 96%
CCN(CC)CCN(Cc1ccc(-c2ccc(C(F)(F)F)cc2)cc1)C(=O)Cn1c(CCc2ccc(F)c(F)c2F)nc(=O)c2cccnc21 89%
Cc1cc(N2CCOCC2)nc2ccc(NC(=O)c3ccc(Cl)c([N+](=O)[O-])c3)cc12 98%
CCOc1cccc(C(=O)Nc2ccc(-c3nc4ccccc4[nH]3)cc2)c1 96%
O=C(NCCCCN1CCC(c2ccc([N+](=O)[O-])cc2)CC1)c1ccc(NC(=O)c2ccc(Cl)cc2)cc1 100%
O=C(Nc1cccc(-c2ccc(CN3CCNCC3)cc2)c1)c1cccc(Cl)c1 92%
Cc1cc(N(C)C)nc(Nc2ccc(NC(=O)C(C)Oc3ccccc3)cc2)n1 (stereo unspecified) 98%
CCN(CC)CCN(Cc1ccc(-c2ccc(C(F)(F)F)cc2)cc1)C(=O)Cn1c(CCc2ccc(F)cc2)nc(=O)c2sccc21 99%
Cc1ncc([N+](=O)[O-])n1CCOC(=O)NC(NCC1COc2ccccc2O1)C(Cl)(Cl)Cl (stereo unspecified) 101%
COC(=O)c1ccc(CN2CCC(N(Cc3cccc(Oc4ccccc4)c3)S(=O)(=O)c3ccc(NC(C)=O)cc3)CC2)cc1 82%
COc1ccc(CN2CCC(N3CC(c4ccccc4)(c4ccccc4)OCC3=O)C2)c(O)c1 (stereo unspecified) 96%
CC(C)Oc1ccc(C=CC(=O)Nc2noc3ccccc23)cc1 96%
N#Cc1ccc(Cn2ccc3c4c(N)nc(N)nc4ccc32)cc1 92%
CC(=O)c1cccc(Nc2nc3c(C#N)c(OCc4cc(Cl)cc(Cl)c4)ccc3[nH]2)c1 86%
CCN(CC)CCCN(Cc1ccc(-c2ccc(C(F)(F)F)cc2)cc1)C(=O)Cn1c(SCc2cccc(F)c2F)cc(=O)c2ccccc21 87%
Cc1[nH]c(C)c(-c2ccc(OCCOc3ccc(C(F)(F)F)cn3)cc2)c(=O)c1Br 97%
CC(C)CCOc1ccc(NC(=O)c2cccs2)cc1 95%
CCN1CCN(c2ccc(Nc3ccnc4ccc(Br)cc34)cc2)CC1 98%
CC1(C)N=C(NC(=O)Nc2ccc([N+](=O)[O-])cc2)N=C(N)N1OCc1cccc2ccccc12 97%
CC(O)C1CCCCN1C(=O)c1cccc(-c2cccc(-c3nc4ccc(F)cc4[nH]3)c2)c1 (stereo unspecified) 101%
COc1cccc(-c2cccc(-c3ccc(NC(=O)c4ccc([N+](=O)[O-])o4)cc3)n2)c1 97%
N#Cc1ccc2c(c1)CN(C1CCC(NC(=O)c3cc(-c4ccc(Cl)cc4)cs3)CC1)CCC2 (stereo unspecified) 101%
CCOc1ccc2nc3cc(NC(=O)c4ccco4)ccc3c(N)c2c1 101%
COc1ccc2ncc(F)c([C@@H](O)CN3CCC(NCc4cc5c(cn4)OCS5)CC3)c2c1 103%
FC(F)(F)c1ccc2nccc(NCc3ccccc3)c2c1 93%
COc1ccc(CN2CCCN(Cc3cccc(C(=O)Nc4ccc(C(C)(C)C)cc4)c3)CC2)cc1 98%
CCc1ccc(C(=O)NC(=O)c2ccccc2O)cc1 95%
COc1ccc(N2CCN(CCCNC(=O)c3ccc(NC(=O)c4cc(Cl)cc(Cl)c4)cc3)CC2)c(OC)c1 101%
CCCC(=O)Nc1ccc(OCCCN(Cc2ccccc2F)c2ccc(C#N)c(C(F)(F)F)c2)cc1 89%
CN(C)c1ccc(C2c3nc[nH]c3CCN2C(=O)Nc2cccc([N+](=O)[O-])c2)cc1 (stereo unspecified) 98%
COc1cccc(NC(=O)Nc2ccc(Nc3nc(C)cc(N(C)C)n3)cc2)c1 101%
CCn1ncc2c(N3CCCC3=O)cc(C(=O)N[C@@H](Cc3ccccc3)[C@H](O)CNC(C)(C)c3cccc(C(F)(F)F)c3)cc21 98%
Fc1cccc(COc2ccc(-n3ccc4c(NCCCn5ccnc5)ncnc43)cc2Cl)n1 87%
